{
  "source": "patent US5750335",
  "about": "“Screening for genetic variation” (Massachusetts Institute of Technology)",
  "data": [
    {"molecular_target": "T1, MutS (Salmonella typhimurium, UniProt P0A1Y0 P0A1Y0:1-855)", "T1 sequence": "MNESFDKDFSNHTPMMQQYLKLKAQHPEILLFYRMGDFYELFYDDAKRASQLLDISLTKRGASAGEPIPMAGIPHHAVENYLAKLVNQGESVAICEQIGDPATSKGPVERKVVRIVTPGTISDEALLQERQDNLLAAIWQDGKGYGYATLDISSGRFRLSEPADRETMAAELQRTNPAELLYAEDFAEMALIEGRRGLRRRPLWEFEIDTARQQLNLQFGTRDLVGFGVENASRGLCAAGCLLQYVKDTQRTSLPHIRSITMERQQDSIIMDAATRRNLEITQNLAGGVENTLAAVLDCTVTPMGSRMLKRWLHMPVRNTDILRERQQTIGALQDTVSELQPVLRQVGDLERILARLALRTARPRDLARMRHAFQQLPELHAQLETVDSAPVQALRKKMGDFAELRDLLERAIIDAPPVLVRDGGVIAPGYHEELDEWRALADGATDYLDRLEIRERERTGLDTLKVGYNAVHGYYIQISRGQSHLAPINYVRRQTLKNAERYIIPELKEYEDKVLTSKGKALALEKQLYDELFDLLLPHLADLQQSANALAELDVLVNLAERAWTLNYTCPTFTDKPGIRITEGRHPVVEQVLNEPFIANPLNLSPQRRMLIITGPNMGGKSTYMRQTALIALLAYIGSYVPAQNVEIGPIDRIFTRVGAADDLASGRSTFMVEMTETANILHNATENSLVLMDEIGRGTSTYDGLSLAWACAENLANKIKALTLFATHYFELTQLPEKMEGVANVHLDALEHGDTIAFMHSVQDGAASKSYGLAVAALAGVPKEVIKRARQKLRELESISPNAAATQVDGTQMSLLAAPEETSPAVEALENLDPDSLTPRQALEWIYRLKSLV", "assay": "pulldown; homoduplex control precipitated 53 fold less; 5 mM MgCl2, on ice, competitor DNA", "details": "tags: none (overproduced from pGW1825); chain copies: 2; label: 32P on DG6R; fully matched homoduplex; second strand (DG5) copied as printed, pairs with DG6R only if read 3'-5' relative to it; dsDNA, one strand shown", "description": "Affinity fractionation of heteroduplex nucleic acid was performed as follows. Two binding reactions were incubated on ice for 30 minutes, one containing heteroduplex nucleic acid and a control containing homoduplex DNA. The heteroduplex reaction contained 14.5 pMol of MutS, 200 fmol of DG-4/6 Het, and 2 ug of competitor nucleic acid in a total volume of 20 ul. The control reaction contained 14.5 pmol of MutS, 200 fmol of DG-5/6 Hom, and 2 ug of competitor nucleic acid in a total volume of 20 ul. After 30 minutes on ice, 5 ul of anti-MutS antibody was added to each binding reaction, and the result was incubated on ice for 60 minutes. 10 ul of Staphylococcus aureus cells that had been washed twice in assay buffer were added to both binding reactions (see McKay, 1981, supra) and the result was incubated on ice for an additional 30 minutes. Both reactions were then spun in a microfuge for 3 minutes at 4° C. and the pellet was washed 8 times in assay buffer.", "values": [
      {"sequence": "GATCCGTCGACCTGCA", "binding signal": "1 fold (reference)"}
    ]}
  ]
}
